Experiment in all cases: NCI-60 one-dose screen, 48 h (100 = growth as untreated, 0 = no growth, -100 = all killed)
Common to all, as to details: 10 µM unless noted

Experiment [1] relates to SR leukemia.
Experiment [2] has as its system RPMI-8226 leukemia.
The subject of experiment [3] is OVCAR-8 ovarian.
The subject of experiment [4] is OVCAR-5 ovarian.
Experiment [5] has as its system OVCAR-4 ovarian.
The test system of experiment [6] is SK-OV-3 ovarian.
Experiment [7] deals with IGROV1 ovarian.
Experiment [8] deals with OVCAR-3 ovarian.
The test system of experiment [9] is HS 578T breast.
For experiment [10], the system named is NCI/ADR-RES ovarian.
For experiment [11], the system named is T-47D breast.
Experiment [12] relates to BT-549 breast.
The subject of experiment [13] is MDA-MB-435 melanoma.
Experiment [14] has as its system MCF7 breast.
The subject of experiment [15] is HCT-116 colon.
For experiment [16], the system named is HCC-2998 colon.
Experiment [17] concerns SW-620 colon.
The subject of experiment [18] is KM12 colon.

About 83,000 compounds went through this panel and 20% of them were active in at least one assay; those are over-represented in the sample as a whole.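 Values shown are percent growth following 48 h exposure of cells in 96-well plates to a single concentration of compound; below 10 was considered active.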 A number with no mark means an inactive call. The source made the active and inactive calls.

On to `CCC(C)[C@H](NC(=O)Nc1cc(C(F)(F)F)cc(C(F)(F)F)c1)C(=O)N[C@@H](Cc1cn(C)cn1)C(=O)OC` (stereo partly specified), for which the growth in [1] was -37.8% [100 µM] (active); in experiment [2], -65.7% [100 µM] (active); in experiment [3], -78.3% [100 µM] (active); in experiment [4], -93.7% [100 µM] (active); in experiment [5], -96.7% [100 µM] (active); in [6], -100% [100 µM] (active). Besides, the growth in experiment [7] was -81.5% [100 µM] (active); in experiment [8], -97.6% [100 µM] (active); in experiment [9], -18.6% [100 µM] (active); in [10], -49.2% [100 µM] (active); in experiment [11], -63.1% [100 µM] (active); in [12] it was -94.5% [100 µM] (active). For the same compound, the growth in experiment [13] is -91.6% [100 µM] (active); in [14], -60.1% [100 µM] (active); in experiment [15], -93.1% [100 µM] (active); in experiment [16] it was -89.9% [100 µM] (active).
Take `CC(=O)Nc1nc(C)c(C(=O)N/N=C/c2cccs2)s1`: the growth in experiment [1] was 81.4%; in [2] it was 61.9%; in experiment [3], 112%; in [4] it was 99%; in [5], 112%; in [6], 87.7%. The growth is -4.95% (active) in [7]; 121% in experiment [8]; 85.5% in experiment [9]; 99.2% in [10]; 67.8% in experiment [11]; 120% in experiment [12]. Further, the growth in [13] was 111%; in experiment [17], 94.2%; in experiment [14] it was 75.7%; in experiment [16], 114%; in [18], 116%.
For the compound `CC[C@H](Nc1ncnc2nc[nH]c12)c1nc2cccc(NCc3ccc(C(=O)NO)o3)c2c(=O)n1-c1ccccc1`, the growth was 76.2% in [1]; 94.9% in [2]; 99.2% in experiment [3]; 98.3% in experiment [4]; 97.3% in [5]; 110% in experiment [6]. For the same compound, the growth in [7] was 106%; in [8] it was 97.6%; in experiment [9], 84.7%; in experiment [10] it was 101%; in experiment [11], 80.8%; in [12], 86%. In addition, the growth was 105% in experiment [13]; 91.4% in experiment [14]; 96.9% in [15]; 104% in [16]; 103% in experiment [18].
Take `CC(=O)NCCN`: the growth in experiment [1] was 97%; in experiment [2] it was 105%; in experiment [3], 93.4%; in experiment [4], 102%; in [5], 115%; in experiment [6], 116%. The growth in experiment [7] is 111%; in [8], 113%; in experiment [9], 103%; in experiment [10] it was 113%; in experiment [11], 97.5%; in experiment [12], 102%. Also, the growth in experiment [13] is 107%; in experiment [17], 107%; in [14], 104%; in experiment [15], 102%; in experiment [16] it was 97.4%; in [18] it was 113%.
In the case of `Cc1ccnc2c(NC(C)CCCN)cc(O)c(O)c12` (stereo unspecified), the growth in experiment [1] is 79.7%; in experiment [2], 95.2%; in [3], 64.9%; in experiment [4] it was 79.7%; in [5], 20%; in experiment [6], 99.9%. Moreover, the growth in experiment [7] was 103%; in experiment [8], 59.8%; in experiment [9] it was 80.6%; in [10], 87.5%; in experiment [11] it was 106%; in experiment [12] it was 92.1%. Moreover, the growth was 103% in experiment [13]; 31.5% in experiment [14]; 99.7% in [15]; 91.6% in experiment [16]; 109% in [18].
Take `O=C(NCCO)C(F)(F)F`: the growth in experiment [1] was 98.7%; in experiment [2], 109%; in experiment [3] it was 103%; in experiment [4], 96.6%; in [5], 118%; in [6], 100%. Besides, the growth in experiment [7] is 106%; in experiment [8], 101%; in experiment [9], 106%; in [10], 106%; in experiment [11] it was 95.8%; in [12], 106%. For the same compound, the growth in experiment [13] is 108%; in [17], 105%; in [14], 95.6%; in experiment [15], 108%; in experiment [16], 97%; in experiment [18], 107%.
`CC([C@H]1CCC2C3CCC4C[C@@H](N)CC[C@]4(C)C3CC[C@@]21C)N(C)C` (stereo partly specified): the growth was 18.5% in [1]; 58.7% in experiment [2]; 85.7% in [3]; 98.5% in [4]; 38.4% in experiment [5]; 91.1% in experiment [6]. For the same compound, the growth in [7] was 53.1%; in experiment [8], 71.5%; in experiment [9] it was 79.1%; in [10] it was 81.5%; in [11] it was 55.9%; in experiment [12] it was 80.1%. The growth is 0% (active) in [13]; 40.2% in experiment [17]; 48.7% in experiment [14]; 27.9% in experiment [15]; 80.1% in [16]; 51.3% in experiment [18].
For `COc1cccc2c1n([O-])c1cccc(OC)c1[n+]2=O`, the growth is 19.8% in [1]; 31.8% in [2]; 52.8% in experiment [3]; 18.2% in experiment [4]; 50.2% in [5]; 90.8% in experiment [6]. Further, the growth in [7] is -46.3% (active); in experiment [8], 164%; in experiment [9] it was 99%; in experiment [10] it was 61.1%; in [11], 50.2%; in experiment [12] it was 71.5%. The growth in [13] was 91.5%; in experiment [14] it was 36.9%; in [15], 48.5%; in [16], -4.2% (active); in experiment [18] it was 73.3%.
Turning to `Oc1ccccc1/C=N/N=C\c1ccccc1Cl`, the growth in experiment [1] was 82.4%; in [2], 102%; in experiment [3], 95.2%; in [4], 115%; in [5], 93.4%; in [6], 96%. Further, the growth is 70.3% in experiment [7]; 84.1% in experiment [8]; 105% in experiment [9]; 95.2% in experiment [10]; 67.1% in [11]; 86.2% in experiment [12]. For the same compound, the growth in [13] was 107%; in [17], 94.6%; in experiment [14], 54.1%; in experiment [15] it was 100%; in experiment [16] it was 100%; in experiment [18] it was 88.4%.

Source of the values: PubChem BioAssay (NCI).
